Source: PubChem BioAssay AID2685 (National Center for Advancing Translational Sciences (NCATS), 2010)
Screen size: about 320,000 compounds; about 2,100 (0.66%) were called active. Not shown: some 53% with an inconclusive outcome. The sample holds actives, similar compounds and a random draw of the others, so the mix is not that of the screen. The call rests on the fitted dose curve; in most records, active means well fitted inhibition curve with a large enough effect in the signal ratio, with a control signal flat (not every such curve was filed as active); inconclusive means small, poorly fitted or top-dose-only effect, or effect the other way, or a change in a side signal; inactive means flat fitted curve, though single readings scatter; the % refers to the signal ratio.

Assay: qHTS Assay for Lipid Storage Modulators in Drosophila S3 Cells;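 on cell number change: cells counted by Cell Tracker Red CMTPX staining in the red channel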; on lipid storage change, negative = inhibition: on the % scale 0 is the no-effect control and ±100 the full control effect
Details: BODIPY lipid droplet fluorescence, 18-24 h, cells fed with added oleic acid; cell number change: measured here: cell count max response; series mostly up to 46.1 µM
Summary of the method: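 Drosophila S3 cells loaded with oleic acid (400 uM, as added) and compounds at several concentrations; lipid droplets imaged by 488-nm laser-scanning cytometry, 500–530 nm intensity and object ratio to cell channel. Percent activity normalized to 20 uM Triacsin C.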
Potency means the concentration at half of the fitted maximal effect.

| Structure (SMILES) | Potency | cell number change [%] | lipid storage change, negative = inhibition |
| --- | --- | --- | --- |
| CCOC(=O)C1CCN(CC(=O)c2c(C)[nH]c3ccccc23)CC1 | inactive |  |  |
| COc1cc(OC)cc(C(=O)NCC(=O)OCC(=O)c2cc(OC)ccc2OC)c1 | 23.1 µM (active) | -7.21 |  |
| CCC1CN(C(=O)N2CCC(C(=O)NCCc3ccc(OC)c(OC)c3)CC2)c2ccccc2O1 (stereo not drawn) | inactive | 5.9 |  |
| Cc1c(C(=O)NCc2ccc(F)cc2)oc2ccc(S(=O)(=O)N3CCOCC3)cc12 | inactive | -3.6 |  |
| COc1ccc(/C=C2/N=C(SC3CCOC3=O)N(c3cccc(OC)c3)C2=O)cc1 (stereo not drawn) | inactive | -7.72 |  |
| Cc1cccc(N2CCN(C(=O)CC(NC(=O)c3ccccc3Cl)c3ccccc3)CC2)c1C (stereo not drawn) | 10.3 µM (active) | -1.65 |  |
| CCN1CCN(c2ccccc2NC(=O)C(C)Oc2ccc(C(C)=O)cc2)CC1 (stereo not drawn) | 18.4 µM (active) | -13.7 |  |
| COc1ccc(OC)c(NC(=O)CN(Cc2ccc(Cl)cc2)S(C)(=O)=O)c1 | inactive | 1.52 |  |
| COc1cn(-c2ccccc2)nc1C(=O)NCc1ccccc1 | inactive | 10.4 |  |
| O=C1N/C(=N/O)S/C1=C/c1cccnc1 | inactive | 16 |  |
| CN(CC1CCCO1)S(=O)(=O)c1ccc(C(=O)Nc2ccc3c(c2)OCO3)cc1 (stereo not drawn) | inactive | 16.6 |  |
| CC(C)(C)C(=O)N1CCN(c2ccc(NC(=O)c3ccc([N+](=O)[O-])o3)cc2)CC1 | inactive | 19.6 |  |
| COc1cc2c(cc1OC)CN(c1ccc(-c3ccccc3OC)nn1)CC2 | inactive | -18 |  |
| CCC(=O)c1ccc(NC(C)=O)cc1O | inactive | -16.5 |  |
| CN(C(=O)C1CCC(=O)N(Cc2ccccc2F)C1)C1CCOCC1 (stereo not drawn) | inactive | 7.76 |  |
| C1CCCCCC(NCCN2CCNCC2)CCCCC1 | inactive | 2.58 |  |
| COc1ccc(CC(=O)Nc2c3c(nn2C(C)(C)C)CS(=O)(=O)C3)cc1OC | inactive | 17 |  |
| CC(NS(=O)(=O)c1ccc(OCC(=O)NCc2ccncc2)cc1)c1ccccc1 (stereo not drawn) | inactive | 0.901 |  |
| O=C(Nc1ccc(F)cc1)c1ccccc1 | inactive |  |  |
| O=S(=O)(c1cccc2nsnc12)N1CCN(Cc2ccccc2)CC1 | 6.51 µM (active) | 1.32 |  |
| O=S(=O)(NCc1cccnc1)c1ccc(Br)c2ccccc12 | inactive | 10.4 |  |
| O=C(NCC1COc2ccccc2O1)c1cccc(S(=O)(=O)N2CCOCC2)c1 (stereo not drawn) | inactive | -18 |  |
| COc1ccc(-c2nc(SC(C)C(=O)Nc3ccc(NC(C)=O)cc3)n[nH]2)cc1 (stereo not drawn) | inactive | 32.4 |  |
| N=c1c(C(=O)NCCN2CCOCC2)cc2c(=O)n3ccccc3nc2n1CCCN1CCOCC1 | 7.31 µM (active) | 8.12 |  |

| Structure (SMILES) | Potency | cell number change [%] | lipid storage change, negative = inhibition |
| --- | --- | --- | --- |
| COc1ccc(C(CCN(Cc2ccc(OC)c(OC)c2)C(C)=O)C(C)C)cc1 (stereo not drawn) | 0.82 µM (active) | -13.5 |  |
| N/C(=N\OC(=O)Cc1ccccc1[N+](=O)[O-])c1cccc(Br)c1 | inactive | -2.3 |  |
| O=C(CCNS(=O)(=O)c1ccc(Cl)cc1)N1CCN(Cc2ccccc2)CC1 | inactive | -14.8 |  |
| O=C(NCCN=C1NS(=O)(=O)c2ccccc21)c1ccncc1 | inactive | -9.37 |  |
| O=C(Cn1cnc2c(cnn2-c2ccccc2)c1=O)Nc1ccc(S(=O)(=O)N2CCOCC2)cc1 | inactive | -0.435 |  |
| Cc1cc(C)c2c(CN3CC(C)OC(C)C3)cc(=O)oc2c1C (stereo not drawn) | inactive | -15.5 |  |
| O=C(N[C@H]1CC1c1ccccc1)c1ccc([N+](=O)[O-])cc1 (stereo partly drawn) | inactive | -1.22 |  |
| O=C(Nc1ccc(Oc2ncnc3cc(Cl)ccc23)nc1)Nc1cccc(C(F)(F)F)c1 | inactive | -3.74 |  |
| COc1ccccc1OCC(=O)Nc1ccc(N2CCOCC2)cc1N1CCOCC1 | inactive | 2.71 |  |
| Cc1cc2n(n1)SC(Nc1cc(Cl)ccc1Cl)N2 (stereo not drawn) | inactive | -3.68 |  |
| COc1cc(NC(=S)NCc2ccco2)cc(OC)c1OC | inactive | -1.1 |  |
| CC(=O)NCc1cc(-c2ccc(Cl)cc2)no1 |  | -2.06 | 0.337% [at 9.22 µM] (inactive) |
| COc1ccc(/C=C/C(=O)c2ccc(O)cc2)cc1 | inactive | -13.4 |  |
| S=C(NCc1ccccc1)N1CCn2cccc2C1c1ccncc1 (stereo not drawn) | inactive | 5.96 |  |
| CCOC(=O)CCN | inactive | 3.17 |  |
| COc1cccc(COC(=O)c2ccc3c(c2)NC(=O)C(C)S3)c1OC (stereo not drawn) | 3.26 µM (active) |  |  |
| CC(=O)N(CCCN(C)C)Cc1ccccn1 | inactive | 6.64 |  |
| CC1(C)CC(NC(=S)Nc2ccc([N+](=O)[O-])cc2)CC(C)(C)N1 | inactive | 15.8 |  |
| CCC(C)NC(=O)C1c2ccccc2C(=O)N1Cc1cc(OC)ccc1OC (stereo not drawn) | inactive | 8.31 |  |
| COc1ccccc1CNC(=O)CCS(=O)(=O)c1ccc2c(c1)CC(C)N2C(=O)C1CC1 (stereo not drawn) | inactive | -19.6 |  |
| Cc1ccc(-c2cccc(C3CC=CC4C3C(=O)N(Cc3ccccc3)C4c3ccc(C(F)(F)F)cc3)c2)cc1 (stereo not drawn) | inactive | 0.818 |  |
| O=C(C1=C(O)C(=O)N(CC2CCCO2)C1c1ccc(Cl)cc1)c1ccco1 (stereo not drawn) | inactive | 18.3 |  |
| O=C(CCN1CCN(CCO)CC1)Nc1ccc(F)c(F)c1 | 6.51 µM (active) | 1.67 |  |
| Cn1cnnc1SCCNS(=O)(=O)c1cccc([N+](=O)[O-])c1 | inactive | 3.23 |  |

| Structure (SMILES) | Potency | cell number change [%] | lipid storage change, negative = inhibition |
| --- | --- | --- | --- |
| Cc1cccc(NC(=O)c2ccc3c(=O)n(CC4CCCO4)c(=S)[nH]c3c2)c1 (stereo not drawn) | 2.91 µM (active) | 0.855 |  |
| CS(=O)(=NS(=O)(=O)c1ccc(Cl)cc1)c1ccccc1 (stereo not drawn) | inactive | 5.26 |  |
| O=C(O)c1c(Cl)cccc1Cl | inactive | 4.08 |  |
| C=C(C)CSc1nnc([C@@H]2CCCN2)o1 | inactive | 9.92 |  |
| O=C(Nc1ccccc1F)Nc1ccc([N+](=O)[O-])cc1Cl | inactive | 6.06 |  |
| COc1ccccc1NS(=O)(=O)c1ccc(C(=O)NCC(c2ccco2)N(C)C)cc1 (stereo not drawn) | inactive | -9.2 |  |
| O=S(=O)(CCc1ccccc1)N1CCOCC1 | 5.8 µM (active) | 1.99 |  |
| CCOC(=O)C1CCN(C(=O)Cn2cnc3sc(C)c(S(=O)(=O)N4CCOCC4)c3c2=O)CC1 | inactive | 1.25 |  |
| CC(C)Nc1nc2n(c(=O)n1)CCN2C(C)C | 4.11 µM (active) | 0.328 |  |
| Cc1ccc(S(=O)(=O)N2CCCCC2CCNC(=O)C(=O)NCc2ccccc2C)cc1 (stereo not drawn) | 9.2 µM (active) |  |  |
| CCN(CC)c1ccc(/C=C(\C#N)C(N)=O)cc1 | inactive | -5.93 |  |
| CNC(=S)Nc1cc(C(=O)N2CCCC2)ccc1N1CCCC1 | inactive | -7.02 |  |
| Cc1c(OC(C)C(=O)NCc2ccncc2)ccc2c3c(c(=O)oc12)CCC3 (stereo not drawn) | inactive | -1.18 |  |
| CN(C)S(=O)(=O)c1cccc(NC(=S)N2CCc3ccccc32)c1 | inactive |  |  |
| CCN(CC)CCN1C(=O)C2C(C(=O)Nc3ccc(C(C)C)cc3)C3C=CC2(O3)C1C(=O)NC1CCCCC1 (stereo not drawn) | inactive | 1.35 |  |
| NC(=O)c1ccc(NC(=O)C#Cc2ccccc2)cc1 | inactive |  |  |
| Cc1nc2oc3ccc(F)cc3c(=O)c2cc1C(=O)O | inactive | 9.45 |  |
| O=C(CCl)N1c2ccccc2OCC1c1ccccc1 (stereo not drawn) | inactive | -20.4 |  |
| N#CCOc1ccccc1/C=C/c1nc2ccccc2c(=O)[nH]1 | 0.82 µM (active) | 5.41 |  |
| O=C(Nc1ccc(C(=O)N2CCCCC2)cc1)Nc1cccc(Cl)c1 | 13 µM (active) |  |  |
| CC1=CN2C(=N)/C(=C/c3ccc([N+](=O)[O-])o3)C(=O)N=C2S1 | 14.6 µM (active) | -16.4 |  |
| COc1cc(C(=O)NCc2nnc(SCC(=O)Nc3cccc(C(F)(F)F)c3)o2)cc(OC)c1OC | 9.2 µM (active) | -27.5 |  |
| COc1ccccc1CNC(=O)C1CCCN(S(=O)(=O)c2cnc[nH]2)C1 (stereo not drawn) | inactive | 23 |  |
| CS(=O)(=O)N(Cc1ccccc1)c1ccc(C(=O)N2CCc3ccccc3C2)cc1 | inactive | 13.2 |  |

| Structure (SMILES) | Potency | cell number change [%] | lipid storage change, negative = inhibition |
| --- | --- | --- | --- |
| Cc1cccc(NC(=O)CCN2CCCCC2)c1 | inactive | 8.73 |  |
| COc1ccc(N(C(C)C(=O)NC2CCCCCC2)S(C)(=O)=O)cc1 (stereo not drawn) | 5.17 µM (active) | 22.1 |  |
| Cc1ccc(NC(=O)CSc2ccccc2NC(=O)c2cccc(Cl)c2)cc1Cl | inactive | -1.09 |  |
| COc1ccc(-c2csc3ncn(-c4cccc(C)c4)c(=O)c23)cc1OC | inactive | 14.7 |  |
| Cc1cc(Cl)c2oc(C(=O)N3CCN(C4CCS(=O)(=O)C4)CC3)c(C)c2c1 (stereo not drawn) | inactive | 16.7 |  |
| CN(CCNC(=O)C1CCN(S(=O)(=O)c2cnc[nH]2)CC1)Cc1ccccc1 | inactive | 11.4 |  |
| CCOC(=O)CN(C(=O)CSc1nnc(CNc2ccc(C)cc2C)n1CC)c1ccccc1 | inactive | -14.6 |  |
| O=C(Nc1ccc(O)cc1)N1CCOCC1 | inactive | 20 |  |
| Cc1ccc(NS(=O)(=O)c2ccc3c(c2)N(C)CCO3)cc1 | inactive | 5.66 |  |
| COc1ccc(N2CCN(C(=O)C3CCN(S(=O)(=O)c4ccc5c(c4)oc(=O)n5C)CC3)CC2)cc1 | inactive |  |  |
| Nc1nc2ccc(C(=O)Nc3ccccc3)cc2s1 | inactive | -10.8 |  |
| FC(F)(F)c1cc(C(F)(F)F)c2ccc(N3CCOCC3)nc2n1 | inactive | 4.12 |  |
| COCCNC(=O)Cn1c(=O)n(CCCC(=O)NCc2ccc3c(c2)OCO3)c(=O)c2sccc21 | inactive | 7.14 |  |
| Cn1nnnc1SCC(=O)Nc1ccccc1Br | inactive | -3.35 |  |
| Cn1cccc2[nH]c(=O)nc1-2 | inactive | 10.2 |  |
| Cc1ccc(OCC(=O)Nc2ccc(N3CCN(S(C)(=O)=O)CC3)cc2)cc1 | inactive | 18.1 |  |
| Cc1cc(OCCCC(=O)Nc2cccc(-n3cnnn3)c2)ccc1Cl | 3.26 µM (active) | 3.23 |  |
| O=C(Nc1nnc(C2=COCCO2)o1)c1ccc(S(=O)(=O)N2CCOCC2)cc1 | inactive | 17.2 |  |
| O=[N+]([O-])c1ccc(-c2ccc(/C=N/Nc3nc(N4CCCC4)nc(N4CCCC4)n3)o2)cc1 | inactive | -13 |  |
| Cc1cc(C)cc(NC(=O)c2cc3c(=O)n4ccccc4nc3s2)c1 | 6.51 µM (active) | -3.42 |  |
| CCC(=O)Nc1nc(C)c(-c2csc(Nc3cccc(O)c3)n2)s1 | 29.1 µM (active) | -27 |  |
